# Shiga toxin inh: Shiga toxin inhibition; 9.2% of 290,000 active; Vero cells, Shiga toxin protein synthesis inhibition reporter; inhibition, % at 38.7 µM; AID 2315; in the data active means inhibition mostly above about 28%, no sharp cut-off; inactive means mostly below about 43%
# NS1 inh: blocks influenza NS1 protein function | Potency, µM (highest dose often 46.1 µM) | 0.4% of 270,000 active | AID 2326; calls by dose curve; further: actives are rising curves; nearly all actives have a fitted effect of over 50% in size
#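 A cell-based growth assay was used: compounds that relieve NS1-induced slow growth of budding yeast raise OD600. Assay medium was yeast nitrogen base with ammonium sulphate and -URA supplement, pH 6.0, with 2% galactose.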
# Pf growth 96h: P. falciparum growth inhibition at 96 hour, primary screen for plastid delayed-death inhibitors; AID 504834; 6.9% of 320,000 active; P. falciparum luciferase reporter growth, 96 h; Potency, µM (top dose mostly 28.7 µM), actives largely listed as inhibitors
#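 Two-generation exposure (96 h) targets delayed-death phenotype. Reporter parasites carrying integrated firefly luciferase, in red cells at 2% hematocrit and 0.05% parasitemia final, kept at 37 C, 5% CO2; luminescence loss indicates inhibition.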
# CHX counter: affects cycloheximide protein synthesis inhibition readout, counter-screen | max response, % | 12% of 300,000 active | cell reporter, cycloheximide protein synthesis inhibition counterscreen | AID 2314; in the data active means max response mostly above about 13%, no sharp cut-off; inactive means mostly below about 14%; further: read at 38.3 µM for the half of the compounds with a filed dose
# Pf growth 48h: inhibits P. falciparum growth in the first generation, 48 h; P. falciparum luciferase growth in erythrocytes, 48 h; Potency, µM (highest dose often 28.7 µM), usual class: inhibitors; 5.9% of 310,000 active
#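 Firefly luciferase activity from engineered P. falciparum reports growth; inhibitors lower the luminescent signal. Cultures contained 2% hematocrit erythrocytes at 0.1% final parasitemia.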
# Sm TGR inh: S. mansoni TGR enzyme inhibition. Q962Y6. AID 485364. 3% of 360,000 active. purified TGR, DTNB reduction, TNB absorbance 405 nm. Potency, µM (series often up to 114 µM), hits mostly inhibitors; further: nearly all actives have a fitted effect of over 60% in size
#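 Kinetic colorimetric format: TGR-catalysed, NADPH-driven DTNB reduction monitored via TNB absorbance. Enzyme dispensed at 20 nM; compound exposure 15 min at room temperature before reaction start.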
# Numbers stand for hits; n = inactive; u = inconclusive; x = not tested or not shown; [ ] = dose if it differs, or a comment. Only some compounds are listed: those with a hit (about 21% of all), similar ones and a draw of the others. Unless noted, the call rests on the fitted dose curve; in most records, active means well fitted curve in the direction sought with a large enough effect; inconclusive means small, poorly fitted or top-dose-only effect, or another doubt; inactive means no such curve, though single readings can be large; an effect the other way counts as inactive or inconclusive.
SMILES,Shiga toxin inh,NS1 inh,Pf growth 96h,CHX counter,Pf growth 48h,Sm TGR inh
Cc1nnc(NC(=O)CSc2nccn2Cc2ccc(F)cc2)s1,n,n,u,n,n,n
CC1(C)CC(=O)C=C(NC2CCCCCCC2)C1,n,n,3.7µM,n,u,n
NS(=O)(=O)c1ccc(CCNC(=O)CN2CCCCCC2)cc1,n,n,n,n,n,n
COc1ccc(OCc2cc(C(=O)N3CCCCCCC3)no2)c(Cl)c1,61,n,n,40,u,n
Cc1ccc(NCC(=O)N=Nc2c(O)n(C)c3ccccc23)cc1,56.1,n,n,15.0,n,n
O=C(CN(C1CCCCC1)S(=O)(=O)c1ccccc1)NCc1ccco1,n,n,4.7µM,n,n,n
S=C(Nc1ccccc1)N1CCn2c1nc1ccccc12,n,n,2.6µM,n,n,n
CC(=O)c1ccc(NC(=O)CN(C)S(=O)(=O)c2cc3c(cc2C)NC(=O)CO3)cc1,x,x,x,x,x,n
CS(=O)(=O)c1ccc(C(=O)Nc2ccc(-c3nc4ccccc4[nH]3)cc2)cc1,n,n,n,n,1.85µM,n
c1ccc(-c2ccc(-n3ccnc3)cc2)cc1,n,n,u,8.0,u,n
CC(/C=C/c1ccccc1)=N/NC(=O)c1cnccn1,32,n,n,27,n,u
COCCn1cnc2c1c(=O)n(CC(=O)NCC(F)(F)F)c(=O)n2Cc1ccccc1,n,n,n,n,n,n
CCOC(=O)C1CCCN(c2ncnc3c2cnn3-c2ccc(Cl)cc2)C1 (stereo not drawn),n,n,u,17,u,n
S=c1nc(-c2sccc2OCc2ccc(Cl)cc2Cl)[nH][nH]1,n,x,n,n,n,n
COc1ccccc1CN1CCc2c([nH]c3ccccc23)C1,n,n,n,n,u,n
Cc1ccc2c(Cl)cc(Cl)c(OCC(=O)NCc3ccco3)c2n1,n,n,u,n,x,u
NC(=O)OC[C@@H]1[C@H](NC(=O)/C(=N/OCC(=O)O)c2csc(N)n2)C(=O)N1S(=O)(=O)O,x,x,0.43µM,x,u,x
Cc1onc(-c2ccccc2)c1C(=O)N1CCN(c2ncccn2)CC1,n,n,u,n,n,n
COc1ccc2cc(C(=O)CCC(=O)O)ccc2c1,x,n,x,x,x,x
CCn1c(CNC(=O)C2CCCCC2)cc2cc(C)ccc21,n,n,n,n,n,n
CCN(CC)C(=O)CSc1nnc(-c2ccco2)n1N,n,n,n,n,n,n
CC(=O)c1c(COC(=O)c2ccco2)nc2ccccc2[n+]1[O-],n,n,x,n,n,40µM
COc1ccccc1C(=O)Nc1ccc(OCc2cc(=O)n3ccsc3n2)cc1,x,x,x,x,x,n
Cc1ccc(Oc2ccc(/C=N/O)cn2)cc1,91.2,n,n,41.4,n,n
O=C(Cc1cccc(NC(=O)C2CCN(C(=O)C3CCCC3)CC2)c1)Nc1cccc(C(=O)N2CCCC2)c1,x,x,u,x,15µM,n
SMILES,Shiga toxin inh,NS1 inh,Pf growth 96h,CHX counter,Pf growth 48h,Sm TGR inh
CCOC(=O)c1ccc(NC(=O)CCn2c(=O)c3cccn3c3ccccc32)cc1,x,x,x,x,x,n
Cc1nc2c(c(=O)[nH]1)CSCC2,n,x,x,n,x,x
CC(C)(C)N=C(NS(=O)(=O)c1cccs1)c1ccccc1,n,n,n,n,n,n
O=c1oc2ccc(Br)cc2cc1-c1nc2ccccc2o1,n,n,n,n,n,n
COCCCNC(=O)CCCCn1c(=O)c2ccccc2n(CC(=O)Nc2ccc(C)cc2C)c1=O,x,x,x,x,x,n
CC(C)CNC(=O)c1c(-c2ccccc2)c(-c2ccccc2)nn(C)c1=O,x,x,x,x,x,n
COc1cc(/C=C2/C(=O)N(c3ccc(C(=O)O)cc3)N=C2C)cc(OC)c1O,n,n,n,n,n,10µM
Cc1ccc(NC2CC(=O)N(c3ccc(C)cc3)C2=O)cc1 (stereo not drawn),n,n,x,n,n,n
Cc1ccc(C)c(S(=O)(=O)N2CCN(C(=O)Cn3[nH]c(=O)c4ccccc4c3=O)CC2)c1,x,x,u,x,u,n
CC[C@H](C)Cc1cn([C@@H](CCCN=C(NC(=O)OC(C)(C)C)NC(=O)OC(C)(C)C)C(=O)NCCCCCCCCCCC(=O)N2CCN(C(=O)OC(C)(C)C)CC2)nn1,x,x,1.5µM,x,1µM,n
Cc1ccc(S(=O)(=O)N2CCCN(C(=O)CNC(=O)c3cccc(C)c3)CC2)cc1,x,x,n,x,n,n
CCc1ccc(NC(=O)CSc2nc3ccccc3c(=O)n2CCCC(=O)NCCCN2CCOCC2)cc1,n,x,u,n,7.4µM,n
O=S(=O)(c1ccc(Cl)cc1)N1CCC2(CC1)OCCN2S(=O)(=O)c1cccs1,x,x,u,x,13µM,n
CN(C)C(=O)CCc1nc(-c2ccc(C(C)(C)C)cc2)no1,123,n,n,44,n,n
Cc1ccc(SCCNC(=O)CN(c2ccccc2)S(=O)(=O)N(C)C)cc1,x,x,x,x,x,n
CC(C)C[C@H](NC(=O)[C@H](CO)NC(=O)[C@H](C)NC(=O)[C@H](CCCN=C(N)N)NC(=O)[C@H](CCCN=C(N)N)NC(=O)[C@@H](N)CC(C)C)C(=O)NCC(=O)O,n,x,x,n,x,x
Cc1cc(C)nc(NC(=NCc2ccc3c(c2)OCO3)NC(=O)Nc2ccccc2)n1,n,n,n,n,u,1.4µM
CCOC(Cn1c(-c2ccc(OC)cc2)nc2ccccc21)OCC,n,n,u,n,x,n
C=CCn1c(SCC(=O)Nc2ccccc2)nnc1-c1cccc(S(=O)(=O)N2CCOCC2)c1,n,n,n,n,x,n[11.4 µM]
CCOC(=O)C1CCCN(S(=O)(=O)c2ccc3c4c(cccc24)C(=O)N3CC)C1 (stereo not drawn),x,x,u,x,10.4µM,n
COc1ccc(C(=O)NNC(=O)C23CC4CC(CC(C4)C2)C3)c(OC)c1,n,n,n,21,n,n
NC(=S)N=Nc1ccc(NN=C(N)N)cc1,n,n,u,n,1.2µM,50µM
COCCOC(=O)/C=C1/NC(=O)CS1,n,u,u,n,n,n
Cc1cccc(Nc2nnc(SCC(=O)Nc3ccccc3[N+](=O)[O-])s2)c1C,n,n,u,27,u,n
C/C(NC(=O)c1cccs1)=C1\C(=O)C[C@@H]2[C@H]1C2(C)C,n,n,u,15,u,n
C=CCSc1ncccc1C(=O)NCc1ccccc1,n,n,12µM,n,n,n
CCS(=O)(=O)Nc1cccc(C2=NN(S(C)(=O)=O)C(c3cccs3)C2)c1 (stereo not drawn),n,n,u,n,n,u
CCCCCCCNC(=O)C1(CC2CC(c3ccccc3)=NO2)CCN(C(=O)c2ccccc2)CC1 (stereo not drawn),x,x,9.3µM,x,12µM,n
CCOC(=O)C1(CC2CCCCO2)CCN(C(=O)Nc2ccccc2)CC1 (stereo not drawn),35.5,n,n,28.7,u,n
CCC(=O)Nc1cccc(NC(=O)CSc2nnnn2Cc2ccccc2)c1,n,u,2.1µM,n,n,n

# Bioassay records deposited in PubChem BioAssay by National Center for Advancing Translational Sciences (NCATS).
